Screening results: PubChem BioAssay, National Center for Advancing Translational Sciences (NCATS)
Only some compounds are listed: those with a hit (about 1.9% of all), similar ones and a draw of the others.
FUS yeast rescue: rescues growth of FUS-expressing yeast. 390,000 tested, 0.24% active. Potency, µM (highest dose often 76.6 µM), hits mostly activators. S. cerevisiae FUS-expressing, growth rescue, OD600, 24 h;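 further: potency means the concentration at half of the fitted maximal effect; plate controls were DMSO vehicle for no effect and reference control for full effect; nearly all actives have a fitted effect of over 55% in size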
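Yeast FUS proteinopathy model; galactose-induced FUS (2%), starting OD 0.005. Cpds in dilution series, 24hr, 30C, 99% humidity. Abs 600 nm growth. Pos ctrl CP55940 (top 92uM final); neg ctrl DMSO.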
TDP-43 yeast inh: inhibitors of TDP-43 toxicity in yeast; TDP-43 expressing yeast growth rescue, BacTiter-Glo, 24 h; Potency, µM (top dose mostly 46.1 µM), inactives show at the highest dose growth rescue (activation), most hits filed as activators; 410,000 tested, 1.8% active; further: potency means the concentration at half of the fitted maximal effect; % of control where 0% means no effect; nearly all actives have a fitted effect of over 50% in size
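Yeast cells expressing TDP-43 under galactose induction are exposed to compounds for 24 hr at 30 deg C. BacTiter-Glo luminescence measures growth, so protective compounds score as activators.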
PTHR1 agonist: activates the human parathyroid hormone receptor PTHR1; HEK293 GP2 PTHR1 cells, GloSensor cAMP luminescence, 1 h; Potency, µM (titrated, usually from 115 µM), for the others: top-dose activation, actives largely listed as activators; 410,000 tested, 0.075% active; AID 743266; further: potency means the concentration at half of the fitted maximal effect; nearly all actives have a fitted effect of over 55% in size
Target sequence (Q03431 whole entry, looked up): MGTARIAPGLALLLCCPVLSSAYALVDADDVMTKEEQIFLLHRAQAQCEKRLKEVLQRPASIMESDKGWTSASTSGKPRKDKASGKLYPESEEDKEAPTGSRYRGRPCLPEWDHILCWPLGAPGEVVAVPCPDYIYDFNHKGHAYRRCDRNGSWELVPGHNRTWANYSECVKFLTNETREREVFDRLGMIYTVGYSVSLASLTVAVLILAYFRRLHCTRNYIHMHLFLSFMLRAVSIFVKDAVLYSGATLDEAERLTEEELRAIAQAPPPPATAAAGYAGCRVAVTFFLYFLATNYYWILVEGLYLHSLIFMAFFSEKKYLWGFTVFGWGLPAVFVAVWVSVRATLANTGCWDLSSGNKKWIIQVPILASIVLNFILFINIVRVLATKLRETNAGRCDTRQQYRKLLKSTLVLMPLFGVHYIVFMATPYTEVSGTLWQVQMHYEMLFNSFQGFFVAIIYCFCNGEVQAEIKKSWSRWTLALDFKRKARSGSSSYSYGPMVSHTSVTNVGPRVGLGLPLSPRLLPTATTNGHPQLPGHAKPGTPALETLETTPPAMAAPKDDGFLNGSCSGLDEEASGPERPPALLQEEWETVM
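HEK-293-derived GP2 cells expressing PTHR1 and a GloSensor cAMP reporter, 3,000/well, plated overnight, given luciferin plus IBMX (each 0.5 mM as added) for 1 h at 37 °C, then compound for 1 h at 37 °C. Luminescence was read after 15 min at room temperature.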
Abeta rescue: A-beta toxicity reversal in yeast. yeast expressing A-beta42, growth rescue, OD600, 48 h; response scale: 0% DMSO, 100% iron-clioquinol control. Potency, µM (top dose mostly 46.1 µM), usual class: activators. 410,000 tested, 0.063% active; further: potency means the concentration at half of the fitted maximal effect; nearly all actives have a fitted effect of over 55% in size
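Growth rescue measured by 600 nm absorbance after 48 h yeast culture at 30 C with compound. Values normalized between DMSO and an equimolar ferric chloride plus clioquinol control.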
LDHA inh: blocks human lactate dehydrogenase A | P00338 | purified LDHA, NADH/diaphorase-resazurin fluorescence; stronger effect = lower value | activity change, % (values are at about 110 or 230 µM) | 480,000 tested, 0.15% active; in the data active means activity change below about -30%; inconclusive means mostly about -25% to -30%;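 further: plate controls were DMSO wells for no effect and wells without enzyme for full effect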
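LDH5 2 nM; NADH 0.06 mM, pyruvate 0.2 mM; 200 mM Tris pH 7.4, EDTA, Tween-20; 5 min RT. Detection: diaphorase 0.133 mg/mL + resazurin 37 µM, fluorescence ex540/em590 at 0 and 20 min; normalized to enzyme-free and DMSO wells.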
aSyn rescue: alpha-synuclein toxicity inhibition in yeast; AID 652106; 370,000 tested, 0.14% active; Yeast expressing alpha-synuclein, growth rescue, BacTiter-Glo, 24 h; Potency, µM (doses to about 46.1 µM), inactives show at the top dose growth rescue (activation), usual class: activators; further: potency means the concentration at half of the fitted maximal effect; % of control where 0% means no effect; nearly all actives have a fitted effect of over 65% in size
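Readout is rescue of growth in alpha-synuclein-expressing yeast, so inhibitors of toxicity appear as activators. Growth after 24 hr at 30 deg C in galactose medium is quantified by luminescence.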
* marks the source's active call; other numbers are inactive results; i = inactive; ? = inconclusive; nt = no result shown; [ ] = dose if it differs, or a comment. Unless noted, the call rests on the fitted dose curve; in most records, active means well fitted curve in the direction sought with a large enough effect; inconclusive means small, poorly fitted or top-dose-only effect, or another doubt; inactive means no such curve, though single readings can be large; an effect the other way counts as inactive or inconclusive.

SMILES	FUS yeast rescue	TDP-43 yeast inh	PTHR1 agonist	Abeta rescue	LDHA inh	aSyn rescue
Cc1cc(OCc2cc(C(=O)NC(C)c3cnn(C)c3)no2)cc(C)c1Cl (stereo not given)	i	32µM*	-41%	i	4	?
Cc1nc2ccc(NC(=O)Cc3cccc(F)c3)cc2s1	i	-20%	i	i	8	1%
Cc1cccc(OCCCCn2c(C3CC(=O)N(c4ccc(C)cc4C)C3)nc3ccccc32)c1 (stereo not given)	?	32µM*	-30%	i	-1	nt
O=C(CCc1c[nH]c2ccccc12)Nc1ccccc1OCC(F)(F)F	nt	nt	nt	nt	8	nt
O=C(C1CCCN1S(=O)(=O)c1ccc(F)cc1)N1CCc2ccccc2C1 (stereo not given)	i	nt	nt	nt	nt	nt
C[C@H](NC(=O)OC(C)(C)C)c1nnc(SCc2c(F)cccc2Cl)o1	i	19%	-21%	i	-1	-2%
COc1ccc(NC(=O)N(C)C[C@@H]2Oc3cc(Br)ccc3S(=O)(=O)N([C@H](C)CO)C[C@H]2C)cc1	i	28%	-19%	i	-35*	-3%
CC(C)n1c(SCC(=O)Nc2ccc(F)cc2)nc2c(oc3ccccc32)c1=O	i	20µM*	-3%	i	-9	nt
COc1ccc(-c2csc(NC(=O)Cc3ccccc3F)n2)cc1OC	i	?	-36%	i	4	-36%
COc1ccc(OC)c(Nc2ncnc3sccc23)c1	i	14%	-6%	i	-11	0%
CCCCC(=O)NNC(=S)NC(=O)c1ccc([N+](=O)[O-])cc1	i	20µM*	-27%	?	-5	32µM*
O=c1oc(-c2ccc(O)c(O)c2)cc2cccc(O)c12	i	30%	-11%	i	11	14%
O=C(NC(=S)NNC(=O)[C@H]1C[C@@H]1c1ccccc1)c1ccc(F)cc1	i	10µM*	-26%	?	-2	3.5µM*
CC(C)(C)OC(=O)N1CCCN(C(c2cc3ccccc3o2)c2nnnn2C(C)(C)C)CC1 (stereo not given)	16µM*	?	-13%	i	3	-7%
O=C(Nc1ccccc1)c1ccccc1Oc1ccc(C(F)(F)F)cc1[N+](=O)[O-]	i	20µM*	i	i	3	18%
Clc1ncccc1OCc1ccccc1	i	13µM*	i	i	-4	3%
Cc1ccc2c(=O)cc(C(=O)NCC(c3cccs3)N3CCCCCC3)oc2c1C (stereo not given)	nt	nt	nt	nt	2	nt
S=C(NCCCCc1ccccc1)NCc1ccccc1	i	15%	17%	16µM*	-7	0%
O=C1[C@@H]2CSC(c3ccc(F)cc3)N2C(=O)N1c1ccc(Cl)cc1 (stereo not given in full)	i	14µM*	-45%	i	2	nt
Cc1ccc(CNC(=O)c2nc(-c3nn(-c4ccc(F)cc4)c(=O)n(C)c3=O)no2)o1	nt	nt	nt	nt	-7	nt
S=C(NCc1ccccc1)Nc1ccc2ccccc2c1	i	?	-26%	?	0	2%
O=C(Nc1cccc(Cl)c1)C1CCN(c2cnc3ccccc3n2)CC1	nt	nt	nt	nt	9	nt
CC(=O)NC(c1ccccc1)c1nc(-c2ccc(C)c(C)c2)cs1 (stereo not given)	i	20µM*	i	i	-7	-8%
COc1ccc(Cl)cc1S(=O)(=O)Nc1noc2ccccc12	i	10µM*	i	i	-3	-13%
COc1ccc(-c2csc(C(C)(O)c3ccc(OC)cc3)n2)cc1 (stereo not given)	i	0%	-44%	?	-3	6.3µM*
SMILES	FUS yeast rescue	TDP-43 yeast inh	PTHR1 agonist	Abeta rescue	LDHA inh	aSyn rescue
Fc1ccc(-c2nc3ccccc3c3nc4ccccc4n23)cc1	i	0%	i	i	-1	-13%
CC(=O)C(C(c1ccccc1)c1c[nH]c2ccccc12)[N+](=O)[O-] (stereo not given)	i	13µM*	-20%	?	0	?
COc1ccc(S(=O)(=O)N2CCN(CC(=O)Nc3c(C)n[nH]c3C)CC2)cc1OC	i	2%	i	i	-36*	-3%
CCOc1ccc(NC(=O)C2CC(=O)NC(Nc3ccc(OCC)cc3)=N2)cc1 (stereo not given)	nt	nt	nt	nt	-2	nt
O=C(C1CC1)n1cc(C(=S)N2CCOCC2)c2ccccc21	i	4%	i	i	-2	-14%
O=C(c1cccs1)n1cc(C(=S)N2CCOCC2)c2ccccc21	i	20µM*	i	i	0	nt
C=CCC[C@@H](Cc1ccc(F)cc1)C(=O)OC[C@H]1CCCN1C(=O)[C@@H](CC=C)CC(=O)N[C@H](CO)Cc1ccccc1	?	19%	-40%	i	6	-1%
CCc1ccccc1NC(=O)CN(C)C(=O)c1cc2ccc(F)cc2nc1C	nt	nt	nt	nt	0	nt
CC(=O)/C(CN1CCCCC1)=N\O	i	-11%	-7%[57.5 µM]	i	-5	4%
CC1CCCCC1NC(=O)c1ccc2c(Cl)c3c(nc2c1)CCCC3 (stereo not given)	nt	nt	nt	nt	11	nt
Cc1nc(Nc2cccc(Cl)c2)c2oc3ccccc3c2n1	i	16µM*	-1%	i	-2	-23%
CCOC1CCNCC1	nt	nt	nt	nt	13	nt
Cn1cnc([N+](=O)[O-])c1S(=O)(=O)c1ccc(Cl)cc1	i	14µM*	-39%	i	-11	0%
Cc1cc(Cl)ccc1NC(=S)NCc1ccc(F)cc1	i	18µM*	-31%	i	-6	-8%
Cc1ccc2nc(C)c(C(=O)/C=C/c3ccccc3)c(-c3ccccc3)c2c1	nt	nt	nt	nt	-1	nt
Cc1sc2nc(CSc3ccccc3)nc(N3CCOCC3)c2c1C	i	11µM*	-21%	i	1	0%
Cc1ccc2oc(=O)c(S(=O)(=O)N3CCCC(C)C3)cc2c1 (stereo not given)	nt	nt	nt	nt	-1	nt
COc1ccc(N=C2SCC(=O)N2Cc2ccccc2)cc1	i	13µM*	-28%	i	-8	-14%
CCOC(=O)c1c(NC(=O)CSc2nnc(C)s2)sc2c1CCN(C)C2	25µM*	-2%	i	i	2	-5%
C/C(=N\NC(=S)NC(C)C)c1ccccc1	i	23%	i	11µM*	-8	-9%
Cc1[nH]c2ccc(F)cc2c1CC(=O)N(C)C1CCCC1	nt	nt	nt	nt	7	nt
O=C(c1ccc([N+](=O)[O-])cc1)N1CCc2ccccc2C1	i	-15%[0.397 µM]	i	i	-1	1%
O=C(O)c1ccc(CSc2nnc(-c3ccc(Cl)cc3)o2)cc1	i	17%	i	i	0	-1%
O=[N+]([O-])c1cc(Cl)c2cccnc2c1O	i	?	-8%	i	15	?
